For test [1], the target named is Retinoic acid receptor RXR-alpha (Homo sapiens) (UniProt P19793). Kind of test: OT_NURR1_NURR1RXRa_0480: Odyssey Thera (OT) 8-hour HEK293T Protein Complementation Assay for Nurr1/retinoid X receptor (RXR) (AID 2283385; active = hit-call score of the fitted dose curve at least 0.9, where 1 is the maximum). The method in brief: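 HEK293T cells expressing Nurr1 and RXRα fused to reporter fragments were dosed with compound for 8 hours. Complex formation was read as fluorescence intensity and analysed as gain of signal against DMSO as baseline.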
Retinoic acid receptor RXR-alpha (Homo sapiens), sequence (P19793 whole entry, looked up, the tested form may be a part): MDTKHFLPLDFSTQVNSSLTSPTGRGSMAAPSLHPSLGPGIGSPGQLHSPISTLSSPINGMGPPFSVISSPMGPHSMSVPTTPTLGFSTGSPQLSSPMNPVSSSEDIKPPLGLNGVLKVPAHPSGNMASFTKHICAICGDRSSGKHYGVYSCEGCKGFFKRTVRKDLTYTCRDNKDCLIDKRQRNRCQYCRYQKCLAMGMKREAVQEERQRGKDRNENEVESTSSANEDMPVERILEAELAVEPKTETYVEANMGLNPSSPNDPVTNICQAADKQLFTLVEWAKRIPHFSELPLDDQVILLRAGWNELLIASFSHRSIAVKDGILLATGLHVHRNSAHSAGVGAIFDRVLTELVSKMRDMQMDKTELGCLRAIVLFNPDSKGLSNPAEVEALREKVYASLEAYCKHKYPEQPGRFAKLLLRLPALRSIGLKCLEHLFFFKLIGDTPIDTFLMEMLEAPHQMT

The target is the same in test [2]. The test is described as follows: OT_NURR1_NURR1RXRa_1440: Odyssey Thera (OT) 24-hour HEK293T Protein Complementation Assay for Nurr1/retinoid X receptor (RXR) (AID 2283386; active = hit-call score of the fitted dose curve at least 0.9, where 1 is the maximum). The method in brief: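 HEK293T cells were dosed with compound and read 24 h later by fluorescence intensity in a protein-fragment complementation format, where Nurr1–RXRα interaction reconstitutes a split reporter. Activity was fitted as gain of signal relative to DMSO baseline.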

Test [3] addresses Peroxisome proliferator-activated receptor gamma (Homo sapiens) (UniProt P37231). The test is described as follows: OT_PPARg_PPARgSRC1_0480: Odyssey Thera (OT) 8-hour Protein-Complementation Assay for Peroxisome Proliferator-activated Receptor Gamma / SRC-1 Co-activator (AID 2283387; active = hit-call score of the fitted dose curve at least 0.9, where 1 is the maximum). The method in brief:
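HEK293T transiently transfected with PPARg and SRC-1 fused to Venus YFP fragments, compounds 8 h at 37C. Fixed, Draq5-stained cells imaged; nuclear/cytoplasmic 488 nm fluorescence ratio over at least 350 cells per image; gain fitted versus DMSO.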

Test [4] shares this target. Kind of test: OT_PPARg_PPARgSRC1_1440: Odyssey Thera (OT) 24-hour Protein-Complementation Assay for Peroxisome Proliferator-activated Receptor Gamma/ SRC-1 Co-activator (AID 2283388; active = hit-call score of the fitted dose curve at least 0.9, where 1 is the maximum). Put shortly: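 HEK293T transiently transfected with PPARg/SRC-1 split-Venus YFP fusions 48 h before dosing, then treated 24 h at 37C. Fixed cells imaged; nuclear/cytoplasmic 488 nm fluorescence ratio, gain of signal versus DMSO.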

A short description of test [5]: CEETOX_H295R_11DCORT: CeeTox H295R High-throughput Steroidogenesis Assay for 11-Deoxycortisol (11DCORT) (AID 2283432).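 As to AC50: 11-deoxycortisol secreted into the medium measured by LC-MS/MS.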 As to conditions: actives raise or lower the signal. The method in brief: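 H295R cells prestimulated 48 h with 10 uM forskolin, then exposed 48 h to chemical in 0.1% DMSO. 11-Deoxycortisol in medium quantified by HPLC-MS/MS after MTBE extraction; bidirectional fit versus DMSO. MTT viability read in same wells.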

A short description of test [6]: CEETOX_H295R_OHPREG: CeeTox H295R High-throughput Steroidogenesis Assay for OH-Pregnenolone (OHPREG) (AID 2283434). The note with it: actives raise or lower the signal. The method in brief:
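Hormone levels in spent medium were measured by tandem mass spectrometry following liquid-liquid extraction. Cells (H295R) had been forskolin-stimulated (10 uM, 48 h) before a 48 h chemical exposure at 0.1% DMSO, with activity fitted in both directions against DMSO.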

A short description of test [7]: CEETOX_H295R_OHPROG: CeeTox H295R High-throughput Steroidogenesis Assay for OH-Progesterone (OHPROG) (AID 2283435). As to conditions: actives raise or lower the signal. Put shortly: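 H295R human adrenal cells were prestimulated 48 h with 10 uM forskolin, then exposed 48 h to test chemical (0.1% DMSO final). 17alpha-hydroxyprogesterone in medium was measured by HPLC-MS/MS after MTBE extraction; bidirectional fitting vs DMSO.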

Test [8] can be described thus: CEETOX_H295R_ANDR: CeeTox H295R High-throughput Steroidogenesis Assay for Androstenedione (ANDR) (AID 2283436). The note with it: actives raise or lower the signal. The method in brief: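 Read-out is androstenedione secreted into medium, measured by tandem mass spectrometry after liquid-liquid extraction. Cells were H295R, dosed for 48 h per modified OECD 456; activity fitted in both directions relative to DMSO.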

Test [9] can be described thus: CEETOX_H295R_CORTIC: CeeTox H295R High-throughput Steroidogenesis Assay for Corticosterone (CORTIC) (AID 2283437).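 Also: corticosterone secreted into medium quantified by mass spectrometry.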 As to conditions: actives raise or lower the signal. The method in brief: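 Corticosterone secreted into medium is measured by reverse-phase HPLC with tandem MS following liquid-liquid extraction. Cells are forskolin-stimulated (10 uM, 48 h) before 48 h test exposure; activity fitted in both directions against DMSO.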

The nature of test [10]: CEETOX_H295R_CORTISOL: CeeTox H295R High-throughput Steroidogenesis Assay for Cortisol (AID 2283438).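 Also: cortisol secreted into medium quantified by LC-MS/MS.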 As to conditions: actives raise or lower the signal. Put shortly: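 H295R human adrenal cells were prestimulated 48 h with 10 uM forskolin, then exposed 48 h to test chemical (0.1% DMSO final). Medium cortisol was quantified by HPLC-MS/MS after MTBE extraction; bidirectional fitting relative to DMSO baseline.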

The nature of test [11]: CEETOX_H295R_DOC: CeeTox H295R High-throughput Steroidogenesis Assay for DOC (AID 2283439). As to conditions: actives raise or lower the signal. Put shortly: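 H295R adrenal cells prestimulated 48 h with 10 uM forskolin, then exposed 48 h to test chemical (0.1% DMSO final). Medium 11-deoxycorticosterone extracted with MTBE, quantified by HPLC-MS/MS; bidirectional fit versus DMSO baseline; MTT viability in same wells.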

The nature of test [12]: CEETOX_H295R_PROG: CeeTox H295R High-throughput Steroidogenesis Assay for Progesterone (PROG) (AID 2283442).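 As to AC50: human H295R adrenal cells primed with 10 µM forskolin before dosing.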 As to conditions: actives raise or lower the signal. The method in brief:
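H295R adrenal cells prestimulated 48 h with 10 uM forskolin, then exposed 48 h to test chemical in 0.1% DMSO. Progesterone in medium quantified by HPLC-MS/MS after MTBE extraction; viability checked by MTT in same wells.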

Read-out in test [13]: Tumor necrosis factor receptor superfamily member 6 (Homo sapiens) (UniProt P25445)
Kind of test: LTEA_HepaRG_FAS: Life Technologies and Expression Analysis (LTEA) Assay for Fas cell surface death receptor (FAS) using HepaRG (AID 2283447). As to conditions: mRNA level, 48 h; actives raise or lower the signal. Put shortly:
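FAS transcript level was measured by TaqMan qRT-PCR against three housekeeping genes after 48 h chemical exposure. Cells were HepaRG, 0.5% DMSO vehicle, with a top concentration of 100 uM and half-log dilutions over eight points, in duplicate.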

Read-out in test [14]: Fatty acid synthase (Homo sapiens) (UniProt P49327)
Kind of test: LTEA_HepaRG_FASN: Life Technologies and Expression Analysis (LTEA) Assay for Fatty Acid Synthase (FASN) using HepaRG (AID 2283448). As to conditions: mRNA level, 48 h; actives raise or lower the signal. The method in brief:
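Differentiated human HepaRG cells were exposed for 48 h in serum-free induction medium to eight half-log concentrations up to 100 uM in 0.5% DMSO, in duplicate. FASN mRNA was quantified by TaqMan qRT-PCR, normalized to ACTB/GAPDH/POLR2A, and fitted bidirectionally against DMSO.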

Read-out in test [15]: Cyclin D2 (CCND2), CCND2 (gene 894)
Kind of test: LTEA_HepaRG_CCND2: Life Technologies and Expression Analysis (LTEA) Assay for Cyclin D2 (CCND2) using HepaRG (AID 2283449). The note with it: mRNA level, 48 h; actives raise or lower the signal. Put shortly: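 Read-out is CCND2 mRNA level measured by qRT-PCR in human HepaRG liver cells and normalised to three housekeeping genes. Chemicals were applied for 48 h at up to 100 uM, with gain or loss fitted relative to 0.5% DMSO.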

Read-out in test [16]: Cyclin Dependent Kinase Inhibitor 1A (CDKN1A), CDKN1A (gene 1026)
The test is described as follows: LTEA_HepaRG_CDKN1A: Life Technologies and Expression Analysis (LTEA) Assay for Cyclin Dependent Kinase Inhibitor 1A (CDKN1A) using HepaRG (AID 2283450). The note with it: mRNA level, 48 h; actives raise or lower the signal. Put shortly: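 Differentiated HepaRG cells in serum-free induction medium, exposed 48 h in duplicate to eight half-log concentrations up to 100 uM in 0.5% DMSO. mRNA measured by TaqMan qRT-PCR, normalized to ACTB, GAPDH, POLR2A; bidirectional fit versus DMSO.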

Read-out in test [17]: Cyclin D1 (CCND1), CCND1 (gene 595)
The test is described as follows: LTEA_HepaRG_CCND1: Life Technologies and Expression Analysis (LTEA) Assay for Cyclin D1 (CCND1) using HepaRG (AID 2283451). As to conditions: mRNA level, 48 h; actives raise or lower the signal. Put shortly: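 Differentiated HepaRG cells exposed 48 h in serum-free induction medium to eight half-log concentrations from 100 uM top, 0.5% DMSO, duplicates. CCND1 mRNA measured by Fluidigm TaqMan qRT-PCR, normalised to ACTB, GAPDH, POLR2A; bidirectional fit.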

Read-out in test [18]: catalase (CAT), CAT (gene 847)
Kind of test: LTEA_HepaRG_CAT: Life Technologies and Expression Analysis (LTEA) Assay for catalase (CAT) using HepaRG (AID 2283452). As to conditions: mRNA level, 48 h; actives raise or lower the signal. The method in brief:
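Expression of CAT was quantified by TaqMan qRT-PCR with ACTB/GAPDH/POLR2A normalization after 48 h chemical exposure of HepaRG. Eight-point half-log series, top 100 uM, in 0.5% DMSO; gain or loss fitted against vehicle.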

Test [19] in a line: CEETOX_H295R_ESTRADIOL: CeeTox H295R High-throughput Steroidogenesis Assay for Estradiol (AID 2283440).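 Also: estradiol secreted into medium quantified by LC-MS/MS after dansyl derivatisation.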 The note with it: actives raise or lower the signal. Put shortly: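 H295R cells pre-stimulated 48 h with 10 uM forskolin, then exposed 48 h to chemical in 0.1% DMSO. Medium estradiol quantified by MTBE extraction, dansyl derivatisation and HPLC-MS/MS; bidirectional fit versus DMSO; MTT viability required >/=70%.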

A short description of test [20]: CEETOX_H295R_ESTRONE: CeeTox H295R High-throughput Steroidogenesis Assay for Estrone (AID 2283441).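 Also: estrone secreted into medium measured by LC-MS/MS after dansyl derivatization.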 As to conditions: actives raise or lower the signal. The method in brief: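 H295R cells; 48 h forskolin (10 uM) prestimulation; 48 h compound exposure, 0.1% DMSO final. Medium estrone: MTBE extraction, dansyl derivatization, HPLC-MS/MS. Bidirectional fit vs DMSO.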

Several values for one entry are separate records, joined by “and”; a condition that tells them apart may be missing. Equal entries are not always repeated. Records with an inconclusive call do not appear. Where a structure was tested more than once in an assay, its records may differ in their call. Activity calls are given as the source filed them. The calls were made as follows, unless noted: active = hit-call score of the fitted dose curve at least 0.9, where 1 is the maximum; inactive = score below 0.9.

Peroxisome proliferator-activated receptor gamma (Homo sapiens), sequence (P37231 whole entry, looked up, the tested form may be a part): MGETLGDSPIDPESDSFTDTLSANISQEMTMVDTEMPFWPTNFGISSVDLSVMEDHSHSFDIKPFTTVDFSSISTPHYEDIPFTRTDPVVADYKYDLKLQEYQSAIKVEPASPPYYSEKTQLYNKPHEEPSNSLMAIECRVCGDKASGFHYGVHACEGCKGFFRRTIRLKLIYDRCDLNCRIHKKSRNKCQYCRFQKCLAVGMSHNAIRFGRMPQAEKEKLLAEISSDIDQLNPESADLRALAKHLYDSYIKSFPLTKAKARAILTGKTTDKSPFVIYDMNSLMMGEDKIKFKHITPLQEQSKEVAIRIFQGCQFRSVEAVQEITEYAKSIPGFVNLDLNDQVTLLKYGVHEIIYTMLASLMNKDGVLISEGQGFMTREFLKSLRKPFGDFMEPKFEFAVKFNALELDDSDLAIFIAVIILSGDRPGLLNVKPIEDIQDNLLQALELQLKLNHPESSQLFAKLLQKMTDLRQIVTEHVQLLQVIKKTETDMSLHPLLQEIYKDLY
Fatty acid synthase (Homo sapiens), sequence (P49327 whole entry, looked up): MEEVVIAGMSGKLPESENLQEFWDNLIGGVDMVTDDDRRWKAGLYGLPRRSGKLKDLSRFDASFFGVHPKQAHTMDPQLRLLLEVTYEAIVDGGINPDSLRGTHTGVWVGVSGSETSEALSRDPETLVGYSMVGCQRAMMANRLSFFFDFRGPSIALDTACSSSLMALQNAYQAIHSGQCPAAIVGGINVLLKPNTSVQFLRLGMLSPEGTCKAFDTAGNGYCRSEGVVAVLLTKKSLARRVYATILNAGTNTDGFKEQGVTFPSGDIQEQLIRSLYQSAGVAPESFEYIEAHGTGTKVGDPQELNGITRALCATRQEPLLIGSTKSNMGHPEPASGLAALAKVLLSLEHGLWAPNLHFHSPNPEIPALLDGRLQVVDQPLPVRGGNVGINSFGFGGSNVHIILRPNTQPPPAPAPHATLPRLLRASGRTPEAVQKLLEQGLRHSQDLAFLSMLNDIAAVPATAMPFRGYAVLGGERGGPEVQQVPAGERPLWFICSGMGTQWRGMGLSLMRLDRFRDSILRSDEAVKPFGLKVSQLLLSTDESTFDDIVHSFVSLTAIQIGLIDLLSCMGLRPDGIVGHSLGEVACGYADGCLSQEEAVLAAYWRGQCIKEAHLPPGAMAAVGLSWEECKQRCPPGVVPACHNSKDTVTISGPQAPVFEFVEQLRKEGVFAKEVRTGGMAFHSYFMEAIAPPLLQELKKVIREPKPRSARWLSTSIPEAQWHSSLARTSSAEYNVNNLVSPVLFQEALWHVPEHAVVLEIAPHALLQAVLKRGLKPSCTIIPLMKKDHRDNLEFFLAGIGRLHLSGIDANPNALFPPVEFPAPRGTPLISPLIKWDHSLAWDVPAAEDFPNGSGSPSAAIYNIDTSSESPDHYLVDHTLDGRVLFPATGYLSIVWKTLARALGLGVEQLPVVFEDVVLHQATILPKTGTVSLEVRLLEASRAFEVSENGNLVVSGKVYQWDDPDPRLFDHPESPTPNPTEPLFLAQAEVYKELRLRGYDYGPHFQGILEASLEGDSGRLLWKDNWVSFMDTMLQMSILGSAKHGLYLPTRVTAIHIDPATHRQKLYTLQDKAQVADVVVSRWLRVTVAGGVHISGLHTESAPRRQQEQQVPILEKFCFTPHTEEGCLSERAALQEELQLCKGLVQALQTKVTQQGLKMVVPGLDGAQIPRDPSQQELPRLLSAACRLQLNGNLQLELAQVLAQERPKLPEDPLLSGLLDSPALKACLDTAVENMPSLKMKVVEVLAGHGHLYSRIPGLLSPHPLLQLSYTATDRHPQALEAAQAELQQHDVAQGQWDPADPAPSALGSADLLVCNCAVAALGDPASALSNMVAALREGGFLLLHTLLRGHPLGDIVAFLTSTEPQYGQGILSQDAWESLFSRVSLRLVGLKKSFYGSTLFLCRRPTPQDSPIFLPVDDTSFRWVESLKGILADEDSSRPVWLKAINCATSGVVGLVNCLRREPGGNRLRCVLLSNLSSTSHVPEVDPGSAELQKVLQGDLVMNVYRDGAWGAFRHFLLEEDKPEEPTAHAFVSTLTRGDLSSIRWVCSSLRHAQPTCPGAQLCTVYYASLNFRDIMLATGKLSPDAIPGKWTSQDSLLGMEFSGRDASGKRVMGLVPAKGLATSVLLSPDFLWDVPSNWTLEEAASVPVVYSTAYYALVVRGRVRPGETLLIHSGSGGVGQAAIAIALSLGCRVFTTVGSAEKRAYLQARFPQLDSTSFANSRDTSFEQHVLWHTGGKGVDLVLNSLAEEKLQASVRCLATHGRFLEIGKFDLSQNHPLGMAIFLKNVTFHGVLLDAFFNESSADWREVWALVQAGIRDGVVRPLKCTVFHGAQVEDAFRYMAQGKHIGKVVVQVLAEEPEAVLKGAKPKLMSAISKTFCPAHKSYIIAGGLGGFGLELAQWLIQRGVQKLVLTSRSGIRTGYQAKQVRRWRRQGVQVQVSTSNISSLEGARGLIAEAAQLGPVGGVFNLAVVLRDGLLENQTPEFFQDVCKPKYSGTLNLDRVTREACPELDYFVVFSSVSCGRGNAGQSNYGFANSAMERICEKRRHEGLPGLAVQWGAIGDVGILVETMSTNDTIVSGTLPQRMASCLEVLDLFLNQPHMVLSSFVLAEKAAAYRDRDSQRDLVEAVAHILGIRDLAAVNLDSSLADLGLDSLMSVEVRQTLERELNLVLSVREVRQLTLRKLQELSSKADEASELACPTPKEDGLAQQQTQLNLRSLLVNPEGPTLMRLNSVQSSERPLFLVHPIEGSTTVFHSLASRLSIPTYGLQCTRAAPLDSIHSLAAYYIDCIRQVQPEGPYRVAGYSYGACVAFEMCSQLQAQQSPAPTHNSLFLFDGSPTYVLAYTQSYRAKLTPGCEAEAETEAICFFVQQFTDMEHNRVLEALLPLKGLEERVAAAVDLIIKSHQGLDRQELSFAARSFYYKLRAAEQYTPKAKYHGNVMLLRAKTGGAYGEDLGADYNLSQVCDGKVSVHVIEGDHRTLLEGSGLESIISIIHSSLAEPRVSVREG

Turning to `CC(C)(O)c1cnn2c(-c3ccc(F)c(-c4c(F)cccc4C#N)c3)cnc2n1`, the AC50 – broadly, the concentration giving half of the maximal activity seen – was 84.7 µM (active) and 91.1 µM (active) in [1]; 86.8 µM (active) and 75.3 µM (active) in test [2]; 92.9 µM (active) and 93.2 µM (active) in test [3]; 92.9 µM (active) and 79.4 µM (active) in test [4]; 0.408 µM (active) in test [7]; 0.251 µM (active) in test [12]. Besides, the molecule was called inactive in test [5], in test [6], in test [8], in test [9], in test [10] and in [11]. The outcome in test [13], in [14], in test [15], in [16], in test [17] and in test [18] was inactive.

Consider `C[C@]12C=CC3=C4CCC(=O)C=C4CC[C@H]3[C@@H]1CC[C@@H]2O`, for which the AC50 is 14.3 µM (active) in test [1]; 12 µM (active) and 12.5 µM (active) and 12.6 µM (active) in test [2]; 13.2 µM (active) in test [6]; 90.1 µM (active) in test [8]; 0.0975 µM (active) in test [12]; 61 µM (active) in test [14]. Further, the half-maximal activity concentration (AC50) in test [18] is 50 µM (active). Also, the molecule was classed as inactive in test [1], in test [2], in [3], in [4], in test [13] and in [15]. Besides, the result in [16] and in test [17] was inactive.

Regarding `CC(C)(C)C(O)(CCc1ccc(Cl)cc1)Cn1cncn1` (stereo not given), the call in [1], in test [2], in test [3], in [4], in [9] and in [13] was inactive. Further, the call in test [15], in test [17] and in [18] was inactive. The concentration at half-maximal activity (AC50) in test [5] was 1.85 µM (active); in test [6] it was 0.503 µM (active); in test [7] it was 0.552 µM (active); in test [10], 5.75 µM (active); in [11], 0.26 µM (active); in [12], 0.121 µM (active). Besides, the AC50 in [14] is 3.08 µM (active); in [16], 88.7 µM (active).

With `CCCCCOC(=O)c1ccccc1C(=O)OCCCCC`, the call in [1], in test [2], in test [3], in [4], in test [5] and in test [6] was inactive. For the same molecule, the result in test [7], in test [9], in test [11], in test [19], in test [20] and in test [12] was inactive. The outcome in test [14], in [15], in test [16], in [17] and in test [18] was inactive.

Take `c1ccc(N=Nc2ccccc2)cc1`: the outcome in test [1], in [2], in test [3], in test [4], in [5] and in test [6] was inactive. The call in [7], in [9], in [10], in test [13], in [14] and in test [15] was inactive. The call in test [16], in test [17] and in test [18] was inactive.

On to `c1ccc(NNc2ccccc2)cc1`, for which the outcome in test [1], in test [2], in [5], in test [6], in test [10] and in test [12] was inactive. For the same molecule, the call in test [14], in [15], in [16], in test [17] and in test [18] was inactive. Moreover, the AC50 was 82.8 µM (active) in test [2] and 48.6 µM (active) in test [7].

As for `Cc1ccc(N)cc1`, the molecule was called inactive in [1], in test [2], in test [4], in test [13], in [14] and in test [15]. Moreover, the molecule was classed as inactive in test [16], in test [17] and in [18]. Further, the half-maximal activity concentration (AC50) in test [2] was 50 µM (active).

The values above are taken from PubChem BioAssay (EPA / NIEHS).
